The values below come from PubChem BioAssay (NCATS).

Assay [1] addresses Estrogen receptor (Homo sapiens) (UniProt P03372). The experiment in a line: qHTS assay for small molecule antagonists of estrogen receptor alpha signaling (AID 588513; active = well fitted curve in the direction sought with a large enough effect in the signal ratio, with a control signal flat, not every such curve was filed as active; the % refers to the signal ratio; also: % is scaled to controls: 0 for no effect and ±100 for the full control effect). Put shortly:
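Fluorescence from CCF4 substrate after 2 h at room temperature gave reporter activity; cells had been exposed to compound and 0.5nM 17-beta-estradiol for 18 h at 37 C. Hill-equation fitting yielded IC50 and maximal response.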

Assay [2] can be described thus: qHTS assay for small molecule agonists of retinoid X receptor alpha signaling (AID 588544). Particulars: HEK293T RXRa-UAS-bla, beta-lactamase reporter, 18 h; 530 nm emission. (In general: Quantitative high-throughput screening tests each substance at several concentrations.)
Assay [3] deals with Thyroid hormone receptor beta (Homo sapiens) (UniProt P10828). In words: qHTS assay for small molecule agonists of thyroid hormone receptor beta signaling (AID 588545; calls by dose curve;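 also: 0% = DMSO only and 100% = 10 nM T3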). Put shortly: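 Beta-lactamase reporter activity under TR response element control is measured in HEK 293 cells after 18 hrs compound exposure. Signal is ratiometric CCF4 fluorescence, 460/530 nm.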
Assay [4] is described as follows: qHTS assay for small molecule antagonists of retinoid X receptor alpha signaling (AID 588546; active = well fitted inhibition curve with a large enough effect in the signal ratio, with a control signal flat, not every such curve was filed as active; the % refers to the signal ratio;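 also: cells stimulated with 9-cis-retinoic acid as agonist; % is scaled to controls: 0 for no effect and ±100 for the full control effect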). Particulars: HEK293T RXRa-UAS-bla, beta-lactamase ratio, antagonist mode; measured here: W530 green channel, cytotoxicity proxy. The essentials: (§1)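 Beta-lactamase reporter inhibition, read as CCF4 fluorescence ratio (ex 405, em 460/530 nm) after 2 h at RT. HEK293T UAS-bla cells, 2500/well, were stimulated with 9-cis-RA at 500 or 100 nM final alongside test compound for 18 h at 37 C.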

The target in assay [5] is Retinoic acid receptor RXR-alpha (Homo sapiens) (UniProt P19793). Described as above. The conditions noted are these: HEK293T RXRa-UAS-bla, beta-lactamase ratio, antagonist mode. The essentials:
as §1

Assay [6] addresses Thyroid hormone receptor beta (Homo sapiens) (UniProt P10828). In words: qHTS assay for small molecule antagonists of thyroid hormone receptor beta signaling (AID 588547; active = well fitted inhibition curve with a large enough effect in the signal ratio, with a control signal flat, not every such curve was filed as active; the % refers to the signal ratio;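 also: cells stimulated with 0.4 nM T3 agonist during compound exposure; series mostly up to about 77 µM; % is scaled to controls: 0 for no effect and ±100 for the full control effect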). The conditions noted are these: TR-UAS-bla HEK293, beta-lactamase ratio, antagonist mode, 18 h. Put shortly: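 Inhibition of T3-driven (0.4nM final) beta-lactamase reporter activity was measured over 0.59 nM to 92 uM compound after 18 h at 37 C. The cells were GripTite HEK293 TR-UAS-bla in charcoal/dextran-stripped serum, with CCF4 ratio read-out and IC50 from Hill fits.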

Assay [7] has as its target Peroxisome proliferator-activated receptor alpha (Homo sapiens) (UniProt Q07869). The experiment in a line: qHTS assay for small molecule agonists of the peroxisome proliferator-activated receptor alpha (PPARalpha) signaling pathway (AID 651778). Also: % of control where 0% means no effect. The conditions noted are these: PathHunter PPARalpha complementation, chemiluminescence, 6 h; max response: stronger effect = higher value. Put shortly: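 Chemiluminescence from complemented enzyme reported PPARalpha activation in cells after 6 hr of compound treatment at 37 C. The detection reagent was incubated for 60 min at room temperature, and compounds were scored as agonists.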

Assay [8] is described as follows: qHTS assay for small molecule agonists of the antioxidant response element (ARE) signaling pathway measured by Nrf2-dependant transcriptional activity - cell viability counter screen (AID 720653; active = well fitted curve in the direction sought with a large enough effect in the repeat runs; an effect the other way counts as inactive or inconclusive; also: % is scaled to controls: 0 for no effect and ±100 for the full control effect). Particulars: ARE-bla HepG2 viability, CellTiter-Glo ATP luminescence, 16 h; max response: stronger effect = lower value. The essentials:
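Cytotoxicity counter screen: intracellular ATP quantified by CellTiter-Glo luminescence in the same ARE-bla HepG2 plates, after 16 h compound exposure and a 2 h beta-lactamase substrate step.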

Assay [9] in a line: qHTS assay for cell viability of HEK293 cells (AID 743288). Also: % is scaled to controls: 0 for no effect and ±100 for the full control effect; nearly all actives have a fitted effect of over 50% in size. Particulars: ATP luminescence (CellTiter-Glo), 18 h; max response: stronger effect = lower value. The essentials: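 HEK293 parental, 2,000 cells/well; ≥5 h pre-incubation 37 C; pintool compound addition; 18 h, 37 C; CellTiter-Glo 30 min RT; luminescence read.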
Assay [10] is described as follows: qHTS assay for cell viability of the p53RE-bla HCT-116 cell line (AID 743292). Also: % is scaled to controls: 0 for no effect and ±100 for the full control effect; nearly all actives have a fitted effect of over 55% in size. The essentials:
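Readout: CellTiter-Glo luminescence after 30 min RT. Treatment: compounds in DMSO, 16 h, 37 C. Cells: CellSensor p53RE-bla HCT-116, 4,000/well, preincubated 5 h.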

Assay [11] deals with Estrogen receptor (Homo sapiens) (UniProt P03372). The experiment in a line: qHTS assay for small molecule agonists of estrogen receptor alpha signaling (AID 588514; calls by dose curve;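 also: 0% = vehicle only and 100% = reference agonist; nearly all actives have a fitted effect of over 70% in size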). The essentials: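 ER-alpha-UAS-bla GripTite HEK293 cells, 5000/well in 2% charcoal/dextran-stripped FBS medium, treated with compound titrations 18 h at 37 C. CCF4 beta-lactamase read by fluorescence after 2 h RT; normalised to 20 nM 17-beta-estradiol (100%) and DMSO (0%), Hill fit for EC50 and efficacy.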

Assay [12] has as its target Glucocorticoid receptor (Homo sapiens) (UniProt P04150). In words: qHTS assay for small molecule agonists of glucocorticoid receptor signaling (AID 588532; active = well fitted curve in the direction sought with a large enough effect in the signal ratio, with a control signal flat; the % refers to the signal ratio;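 also: 100% = dexamethasone at 0.1 µM and 0% = DMSO only wells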). The conditions noted are these: HeLa MMTV-bla, beta-lactamase ratio, agonist, 18 h; stronger effect = higher value; percent of dexamethasone control, DMSO zero. The essentials: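 Agonist-mode qHTS: GRE-driven beta-lactamase in HeLa cells exposed 18 h to titrated compounds (up to 92 uM), then CCF4 ratio read after 2 h at RT; Hill-fitted EC50, efficacy relative to 0.1 uM dexamethasone.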

A short description of assay [13]: qHTS assay for small molecule activators of the p53 signaling pathway (AID 651743; active = well fitted activation curve with a large enough effect in the signal ratio, not every such curve was filed as active; the % refers to the signal ratio; also: series mostly up to about 92 µM; % of control where 0% means no effect). Particulars: HCT-116 p53RE-bla, beta-lactamase FRET ratio, 16 h; activation: stronger effect = higher value. Put shortly: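 Read-out is fluorescence intensity from the LiveBLAzer B/G FRET substrate, added for 2 hours at room temperature after HCT-116 p53RE-bla cells had been incubated with compounds for 16 hours at 37 C.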

The nature of assay [14]: qHTS assay for environmental chemicals that activate the Aryl hydrocarbon Receptor (AhR) signaling pathway (AID 651777). Also: % of control where 0% means no effect; nearly all actives have a fitted effect of over 15% in size. Particulars: 1A2-DRE human hepatoma cells, luciferase, 24 h; activation: stronger effect = higher value. Put shortly: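 Stable CYP1A2 promoter/DRE-luciferase human hepatoma line treated 24 hr; One-Glo luminescence, 30 min RT.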
Assay [15] in a line: qHTS assay for small molecule agonists of the antioxidant response element (ARE) signaling pathway measured by Nrf2-dependant transcriptional activity (AID 720636; active = well fitted curve in the direction sought with a large enough effect in the repeat runs; an effect the other way counts as inactive or inconclusive;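 also: HepG2 cells with an ARE-driven luciferase reporter; % of control where 0% means no effect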). Put shortly:
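Reporter gene assay, HepG2 ARE-luc: 16 hr compound, 37 C, 5% CO2; read-out luciferase luminescence.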

For assay [16], the target named is Nuclear receptor subfamily 1 group I member 2 (Rattus norvegicus) (UniProt Q9R1A7). The experiment in a line: qHTS assay for small molecule activators of the rat pregnane X receptor (rPXR) signaling pathway (AID 651751; call rule not given here; also: 0% is about no effect). Particulars: rPXR reporter cells, luciferase (One-Glo), 24 h.
A short description of assay [17]: qHTS assay for small molecule activators of the human pregnane X receptor (PXR) signaling pathway (AID 720659; call rule not given here; also: 0% is about no effect).
For assay [18], the target named is Peroxisome proliferator-activated receptor gamma (Homo sapiens) (UniProt P37231). The experiment in a line: qHTS assay for small molecule agonists of peroxisome proliferator-activated receptor gamma signaling (AID 588536; active = well fitted curve in the direction sought with a large enough effect in the signal ratio, with a control signal flat, not every such curve was filed as active; the % refers to the signal ratio;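 also: 0% = DMSO basal wells and 100% = rosiglitazone at 2 µM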). Put shortly:
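Ratiometric blue/green fluorescence (405 nm excitation; 460 and 530 nm emission) from CCF4-loaded HEK293 reporter cells serves as signal. Exposure to test compounds lasts 16 h at 37 C in medium containing 1% charcoal/dextran-treated serum.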

Assay [19] is described as follows: qHTS assay for small molecule antagonists of peroxisome proliferator-activated receptor delta signaling (AID 588535; active = well fitted inhibition curve with a large enough effect in the signal ratio, with a control signal flat, not every such curve was filed as active; the % refers to the signal ratio;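 as to max response: cells co-treated with a PPAR-delta agonist as stimulator during compound exposure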). The conditions noted are these: HEK293T PPARd-UAS-bla, beta-lactamase FRET ratio, 18 h; 460 nm channel. The essentials: (§2)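 HEK293T PPAR-delta-UAS-bla cells, 4000/well, 2% charcoal/dextran FBS; 5 h 37 C; cpd titration; 18 h 37 C; CCF4 2 h RT; FI 460/530 nm; Hill fit → IC50, efficacy.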

In assay [20] the target is Peroxisome proliferator-activated receptor delta (Homo sapiens) (UniProt Q03181). The assay is described as above. Put shortly: as §2

Records with an inconclusive call do not appear. Active and inactive are the calls of the source. Unless noted, calls follow the shape of the dose curve; as a rule, active = well fitted curve in the direction sought with a large enough effect; inconclusive = small, poorly fitted or top-dose-only effect, or another doubt; inactive = no such curve, though single readings can be large; an effect the other way counts as inactive or inconclusive.

Chain of Thyroid hormone receptor beta (Homo sapiens) (P10828 whole entry, looked up): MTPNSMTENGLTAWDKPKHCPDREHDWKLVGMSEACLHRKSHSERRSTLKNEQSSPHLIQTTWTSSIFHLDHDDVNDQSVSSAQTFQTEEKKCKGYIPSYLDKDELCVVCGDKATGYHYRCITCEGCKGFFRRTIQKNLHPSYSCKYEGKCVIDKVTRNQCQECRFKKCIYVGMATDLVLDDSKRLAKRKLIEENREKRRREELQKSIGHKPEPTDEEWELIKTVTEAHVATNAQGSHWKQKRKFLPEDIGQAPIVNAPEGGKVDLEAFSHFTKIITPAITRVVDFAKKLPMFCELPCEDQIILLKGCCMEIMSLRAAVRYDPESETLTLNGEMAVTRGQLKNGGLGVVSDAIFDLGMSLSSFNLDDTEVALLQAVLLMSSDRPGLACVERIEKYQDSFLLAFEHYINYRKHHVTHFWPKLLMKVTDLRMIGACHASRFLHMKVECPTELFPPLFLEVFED
Chain of Nuclear receptor subfamily 1 group I member 2 (Rattus norvegicus) (Q9R1A7 whole entry, looked up): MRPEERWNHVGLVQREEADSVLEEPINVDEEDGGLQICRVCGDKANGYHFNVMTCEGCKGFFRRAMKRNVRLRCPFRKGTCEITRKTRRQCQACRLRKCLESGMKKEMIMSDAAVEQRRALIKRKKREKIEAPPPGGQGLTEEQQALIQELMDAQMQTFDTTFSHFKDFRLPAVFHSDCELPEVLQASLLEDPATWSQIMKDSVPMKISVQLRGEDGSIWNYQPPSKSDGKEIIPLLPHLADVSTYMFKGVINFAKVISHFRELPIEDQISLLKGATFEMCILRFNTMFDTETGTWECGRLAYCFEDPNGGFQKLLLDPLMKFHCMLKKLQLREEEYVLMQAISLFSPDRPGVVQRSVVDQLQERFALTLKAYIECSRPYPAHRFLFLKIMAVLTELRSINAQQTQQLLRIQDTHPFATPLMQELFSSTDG
Chain of Retinoic acid receptor RXR-alpha (Homo sapiens) (P19793 whole entry, looked up): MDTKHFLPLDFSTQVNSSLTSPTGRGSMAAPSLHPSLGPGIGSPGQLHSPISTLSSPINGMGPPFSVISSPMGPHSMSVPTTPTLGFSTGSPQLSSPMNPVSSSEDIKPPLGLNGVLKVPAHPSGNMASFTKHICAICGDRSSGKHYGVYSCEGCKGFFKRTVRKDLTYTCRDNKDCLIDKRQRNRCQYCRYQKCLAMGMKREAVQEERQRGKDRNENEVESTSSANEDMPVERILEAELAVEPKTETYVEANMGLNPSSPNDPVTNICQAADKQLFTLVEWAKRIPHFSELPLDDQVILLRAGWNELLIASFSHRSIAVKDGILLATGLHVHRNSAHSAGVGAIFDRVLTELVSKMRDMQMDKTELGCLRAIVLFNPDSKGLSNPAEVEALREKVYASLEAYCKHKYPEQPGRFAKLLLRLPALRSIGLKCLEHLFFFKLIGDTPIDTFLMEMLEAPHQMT
Chain of Peroxisome proliferator-activated receptor gamma (Homo sapiens) (P37231 whole entry, looked up): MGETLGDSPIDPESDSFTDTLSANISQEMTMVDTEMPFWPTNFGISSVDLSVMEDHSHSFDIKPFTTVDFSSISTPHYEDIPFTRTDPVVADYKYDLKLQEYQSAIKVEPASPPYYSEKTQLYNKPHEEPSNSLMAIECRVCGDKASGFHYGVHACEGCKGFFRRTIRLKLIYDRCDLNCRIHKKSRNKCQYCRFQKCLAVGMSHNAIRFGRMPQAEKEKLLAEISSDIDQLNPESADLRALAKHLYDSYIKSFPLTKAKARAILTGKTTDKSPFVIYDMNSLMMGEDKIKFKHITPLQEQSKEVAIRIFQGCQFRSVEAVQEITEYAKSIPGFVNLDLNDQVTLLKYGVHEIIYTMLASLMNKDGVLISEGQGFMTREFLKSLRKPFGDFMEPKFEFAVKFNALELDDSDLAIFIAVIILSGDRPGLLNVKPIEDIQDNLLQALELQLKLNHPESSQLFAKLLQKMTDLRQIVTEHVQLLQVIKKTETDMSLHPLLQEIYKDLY
Chain of Estrogen receptor (Homo sapiens) (P03372 whole entry, looked up): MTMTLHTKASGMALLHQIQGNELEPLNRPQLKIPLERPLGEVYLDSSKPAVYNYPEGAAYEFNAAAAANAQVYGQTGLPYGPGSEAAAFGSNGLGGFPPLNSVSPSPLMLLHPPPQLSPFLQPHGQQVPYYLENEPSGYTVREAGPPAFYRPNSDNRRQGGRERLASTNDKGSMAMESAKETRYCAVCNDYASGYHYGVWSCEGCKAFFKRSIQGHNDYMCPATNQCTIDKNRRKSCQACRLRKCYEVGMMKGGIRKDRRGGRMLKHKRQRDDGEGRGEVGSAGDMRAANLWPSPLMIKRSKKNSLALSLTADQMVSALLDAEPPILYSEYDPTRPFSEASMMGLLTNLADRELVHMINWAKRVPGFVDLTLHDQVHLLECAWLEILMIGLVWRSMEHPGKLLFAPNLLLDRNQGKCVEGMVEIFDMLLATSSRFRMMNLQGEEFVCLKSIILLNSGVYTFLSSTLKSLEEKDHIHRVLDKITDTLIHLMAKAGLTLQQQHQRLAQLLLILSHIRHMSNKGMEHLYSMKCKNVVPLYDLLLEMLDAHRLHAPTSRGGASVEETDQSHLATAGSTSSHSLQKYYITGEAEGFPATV
Chain of Peroxisome proliferator-activated receptor alpha (Homo sapiens) (Q07869 whole entry, looked up): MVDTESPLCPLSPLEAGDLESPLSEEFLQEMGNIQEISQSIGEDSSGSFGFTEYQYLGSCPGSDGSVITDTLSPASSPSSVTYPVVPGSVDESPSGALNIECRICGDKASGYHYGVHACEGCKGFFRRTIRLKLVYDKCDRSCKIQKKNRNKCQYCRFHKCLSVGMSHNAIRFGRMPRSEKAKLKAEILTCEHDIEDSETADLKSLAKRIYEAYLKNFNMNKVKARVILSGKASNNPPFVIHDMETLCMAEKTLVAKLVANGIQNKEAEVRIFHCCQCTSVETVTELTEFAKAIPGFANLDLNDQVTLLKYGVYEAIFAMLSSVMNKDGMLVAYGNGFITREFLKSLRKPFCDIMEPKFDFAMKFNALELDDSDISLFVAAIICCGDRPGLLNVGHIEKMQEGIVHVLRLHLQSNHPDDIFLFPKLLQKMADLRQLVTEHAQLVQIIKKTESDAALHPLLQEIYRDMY
Chain of Glucocorticoid receptor (Homo sapiens) (P04150 whole entry, looked up): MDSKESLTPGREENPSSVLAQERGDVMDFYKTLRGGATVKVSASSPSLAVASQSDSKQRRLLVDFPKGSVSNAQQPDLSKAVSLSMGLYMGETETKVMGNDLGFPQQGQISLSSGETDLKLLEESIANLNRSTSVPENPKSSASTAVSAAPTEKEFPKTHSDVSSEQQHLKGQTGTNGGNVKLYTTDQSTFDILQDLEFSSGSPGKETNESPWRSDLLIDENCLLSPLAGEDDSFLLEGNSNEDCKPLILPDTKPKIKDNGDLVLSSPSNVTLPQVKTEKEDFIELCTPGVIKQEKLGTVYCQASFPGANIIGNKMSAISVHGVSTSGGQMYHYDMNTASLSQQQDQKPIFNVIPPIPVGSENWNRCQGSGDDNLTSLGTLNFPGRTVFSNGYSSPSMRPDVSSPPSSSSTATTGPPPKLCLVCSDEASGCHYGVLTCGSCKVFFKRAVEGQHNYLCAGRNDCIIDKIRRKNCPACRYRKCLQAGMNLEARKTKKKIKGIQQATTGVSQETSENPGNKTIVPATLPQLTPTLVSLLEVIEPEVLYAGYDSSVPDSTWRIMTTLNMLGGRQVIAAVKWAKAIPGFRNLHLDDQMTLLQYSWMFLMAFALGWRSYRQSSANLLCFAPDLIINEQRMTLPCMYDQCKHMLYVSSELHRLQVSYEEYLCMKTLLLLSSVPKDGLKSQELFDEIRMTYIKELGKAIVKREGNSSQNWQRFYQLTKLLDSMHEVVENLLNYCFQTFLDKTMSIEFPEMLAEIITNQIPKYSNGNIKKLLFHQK
Chain of Peroxisome proliferator-activated receptor delta (Homo sapiens) (Q03181 whole entry, looked up): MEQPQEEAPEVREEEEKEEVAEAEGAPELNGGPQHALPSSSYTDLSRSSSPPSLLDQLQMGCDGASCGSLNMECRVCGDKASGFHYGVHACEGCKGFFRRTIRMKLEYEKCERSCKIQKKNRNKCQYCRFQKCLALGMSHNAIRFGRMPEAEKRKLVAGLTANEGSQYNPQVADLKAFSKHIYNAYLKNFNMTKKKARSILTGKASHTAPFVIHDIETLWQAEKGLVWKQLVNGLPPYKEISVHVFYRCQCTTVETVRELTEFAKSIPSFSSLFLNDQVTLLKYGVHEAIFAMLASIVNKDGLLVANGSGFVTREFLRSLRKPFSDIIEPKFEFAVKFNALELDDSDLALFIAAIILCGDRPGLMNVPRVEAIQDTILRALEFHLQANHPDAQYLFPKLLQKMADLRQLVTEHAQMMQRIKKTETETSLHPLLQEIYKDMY

Turning to `c1ccc2cc3c(ccc4ccccc43)cc2c1`, the Potency entry in [1], in [3] and in [10] was “inactive” throughout. The max response in assay [2] was 4.49%; in [4] it was -11.9%; in assay [5] it was -3.27% (inactive); in assay [7] it was -0.566% (inactive); in assay [8] it was -18.2% (inactive); in assay [9], -8% (inactive). In addition, the activity change % (negative = inhibition) in assay [6] is -17.7% (inactive).
Turning to `Fc1ccc(Br)cc1`, the Potency entry in [1], in [11], in assay [3], in assay [15] and in assay [10] was “inactive” throughout. Moreover, the activation is 9.16% (inactive) in assay [12], -1.54% (inactive) in assay [13] and 2.85% (inactive) in assay [14]. Further, the max response in [2] is 4.76%; in assay [4] it was -8.4%; in assay [5], 4.33% (inactive); in assay [7], -2.75% (inactive); in [8] it was -9.66% (inactive); in [9], -0.046% (inactive). In addition, the max response in [16] was -1.72% (inactive). Moreover, in assay [17], the outcome was inactive.
With `CCCC/C=C/CCCCO`, the Potency result in assay [1], in assay [11], in [3], in [15] and in [10] was “inactive” in each case. The activation in assay [12] is -4.1% (inactive); in assay [14], -0.731% (inactive). In addition, the molecule was called inactive in assay [18] and in assay [17]. For the same molecule, the max response was -14.6% in assay [2]; -7.43% in [4]; -16.5% (inactive) in assay [5]; 0.665% (inactive) in assay [8]; -11.8% (inactive) in assay [9]; -2.13% (inactive) in assay [16]. Also, the activity change % (negative = inhibition) in assay [6] is 0.772% (inactive).
Regarding `NCCCCCCCCCCC(=O)O`, the Potency entry in assay [1], in assay [20] and in assay [10] was “inactive” throughout. Further, the max response in [19] was 0.715%; in assay [2] it was -7.72%; in assay [7] it was -1.64% (inactive); in assay [8] it was -2.31% (inactive); in assay [9], -12% (inactive); in assay [16], 1.01% (inactive). The call in [18] was inactive. The activity change % (negative = inhibition) in assay [6] was -1.93% (inactive). The figures for the activation in assay [13] and in [14] were 0.322% (inactive) and 6.19% (inactive), respectively.
Turning to `Cc1ccc(C(C)(C)C)c(O)c1`, the Potency result in assay [1], in [3], in assay [15] and in assay [10] was “inactive” in each case. Moreover, the result in [18] was inactive. Besides, the max response in [2] is -12.1%; in assay [4] it was -16%; in assay [5], -3.16% (inactive); in assay [7], -0.656% (inactive); in assay [8], 6.52% (inactive); in [9], -6.81% (inactive). Moreover, in [16], the max response is 1.73% (inactive). Besides, the activation in [13] is -4.17% (inactive); in assay [14] it was 1.48% (inactive).
`CCCOC(=O)c1ccc(C(=O)OCCC)nc1`: the Potency entry in [1] and in assay [15] was “inactive” throughout. Besides, the activation in assay [12] is -11.2% (inactive); in [13], -3.13% (inactive); in assay [14], -2.64% (inactive). The result in assay [18] and in assay [17] was inactive. For the same molecule, the max response was 6.56% in [4]; -17.9% (inactive) in [5]; -0.236% (inactive) in assay [7]; 22.4% (inactive) in assay [8]; -23.4% (inactive) in assay [9]; -3.51% (inactive) in assay [16].
Turning to `Cn1sccc1=O`, the Potency entry in [1], in assay [20], in [15] and in assay [10] was “inactive” throughout. Moreover, the results for the activation in assay [12] and in assay [14] were 2.87% (inactive) and -0.202% (inactive), respectively. For the same molecule, the max response in [19] is -3.21%; in assay [4] it was -13.8%; in assay [5], 7.99% (inactive); in assay [7], -2.31% (inactive); in [8], -9.28% (inactive); in assay [9] it was -4.03% (inactive). The molecule was classed as inactive in assay [18]. Also, the activity change % (negative = inhibition) in [6] was -11.2% (inactive).
